Source: PubChem
Only some compounds are listed: those with a hit (about 2.3% of all), similar ones and a draw of the others.
CHO-K1 Ca antag = M1 antagonist counterscreen hit in parental CHO-K1 cells | ATP-induced calcium, Fluo-8 fluorescence | inhibition, % at 3 µM | hit rate 0.6% among 360,000;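 active = inhibition above a per-plate cutoff, the plate's mean sample inhibition plus 3 SD, cut at about 24% in these data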;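 also: 0% = DMSO plus EC80 ATP and 100% = DMSO alone without ATP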
M1 antag = blocks human M1 muscarinic receptor; CHO-K1 hM1, Fluo-8 calcium fluorescence, ACh EC80 antagonist; P11229; inhibition, % at 3 µM; hit rate 1.3% among 360,000; AID 588852;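 active = percent inhibition above its own plate's cutoff, namely the mean of that plate's compound wells plus 3 SD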;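 also: peak over basal fluorescence ratio during 140 s after agonist addition; 0% = ACh EC80 plus DMSO and 100% = DMSO alone without agonist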
Target sequence (P11229 whole entry, looked up): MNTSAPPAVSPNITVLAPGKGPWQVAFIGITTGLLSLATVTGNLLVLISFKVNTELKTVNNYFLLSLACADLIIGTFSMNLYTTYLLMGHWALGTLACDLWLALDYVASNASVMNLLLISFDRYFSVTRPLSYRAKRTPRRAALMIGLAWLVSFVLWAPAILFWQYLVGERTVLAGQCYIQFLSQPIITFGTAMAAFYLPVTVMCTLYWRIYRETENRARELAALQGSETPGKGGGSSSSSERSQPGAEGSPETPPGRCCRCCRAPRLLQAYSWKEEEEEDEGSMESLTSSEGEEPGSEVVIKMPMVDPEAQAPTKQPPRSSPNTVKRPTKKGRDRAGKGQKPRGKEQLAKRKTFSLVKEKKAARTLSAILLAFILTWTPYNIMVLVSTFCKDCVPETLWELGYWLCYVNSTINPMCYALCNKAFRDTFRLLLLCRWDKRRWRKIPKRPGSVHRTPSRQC
M1 PAM = human CHRM1 positive allosteric modulation; P11229; CHO-K1 hM1, Fluo-8 calcium fluorescence, ACh EC20; 0% = ACh EC20, 100% = maximal ACh; activation, % at 3 µM; hit rate 0.088% among 360,000; in the data active = activation above about 19%, passing the limit was not always enough
CHRM1 agonist = agonists of human M1 muscarinic receptor. P11229. CHO-K1 hM1, Fluo-8 calcium fluorescence, agonist mode; 0% DMSO, 100% acetylcholine EC100. activation, % at 3 µM. hit rate 0.33% among 360,000;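 active = activation above the run's mean compound activation plus 3 SD, cut at about 16% in these data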;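 also: peak over basal fluorescence ratio within a 140 s kinetic read after compound addition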
CHO-K1 Ca PAM = nonselective activator or artifact in parental CHO-K1 calcium assay | AID 602247 | ATP EC20, Fluo-8 calcium fluorescence; 0% at ATP EC20, 100% at ATP max | hit rate 0.02% among 360,000 | activation, % at 3 µM;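 active = activation above the run cutoff, the mean activation of all test compounds plus 3 SD, cut at about 40% in these data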;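 also: peak over basal fluorescence ratio in a 140 s read after ATP addition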
CHO-K1 Ca ag = M1 agonist counterscreen hit in parental CHO-K1 cells; Fluo-8 calcium fluorescence; scaled to maximal ATP response, vehicle zero; hit rate 0.48% among 360,000; activation, % at 3 µM; in the data active = activation above about 15%;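 also: untransfected CHO-K1 host cells lacking M1 receptor as counterscreen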
* hit, by the source's call; . = not tested or not shown.

SMILES	CHO-K1 Ca antag	M1 antag	M1 PAM	CHRM1 agonist	CHO-K1 Ca PAM	CHO-K1 Ca ag
O=C(COc1cccnc1[N+](=O)[O-])Nc1ccc2c(c1)CCC2	1	36*	-20	-4	-22	1
COc1ccc(-c2csc(Nc3ccc(Oc4ccccc4)cc3)n2)cc1	-11	-7	-12	-3	11	0
CN(C)CC#CCC(O)(c1ccccc1)C1CCCCC1 (stereo not drawn)	-2	100*	-26	-9	12	0
O=C(NCc1ccccc1)/C(=C\c1ccc(F)cc1)NC(=O)c1ccco1	-6	-7	2	-2	9	0
Cc1cc(C)cc(NC(=O)c2ccc(CSc3nnc(C)s3)cc2)c1	16	36*	-12	0	-4	4
CCOC(=O)c1sc(NC(=O)CSc2ncn[nH]2)c(C#N)c1C	3	7	4	0	22	18*
CN(C)/C=N/c1cnc(C(=O)c2ccc(Cl)cc2)n1C	7	10	26*	-1	-6	0
CCN(c1ccccc1)S(=O)(=O)c1cc(C(=O)Nc2ccc(F)c(F)c2)ccc1F	20	33*	-21	0	0	13
COc1ccc2[nH]c(=O)c(CN(CCO)S(=O)(=O)c3c(C)ccc4nsnc34)cc2c1	29*	4	1	-1	-8	1
COc1cccc(NC(=O)N(C)C[C@@H]2OCc3cnnn3CCCC(=O)N([C@H](C)CO)C[C@@H]2C)c1	12	-10	9	-3	-4	0
CNC(=O)N1c2ccccc2CCc2ccccc21	-7	-11	3	-2	10	0
O=[N+]([O-])c1cc(-c2ccn[nH]2)ccc1Cl	-6	-7	10	-9	21	2
COCc1c(C(=O)OCC(=O)N2CCCC2=O)oc2ccccc12	0	-18	19	-2	8	0
COc1cccc(C(=O)C2CCCN(C/C=C/c3ccccc3OC)C2)c1 (stereo not drawn)	-20	21	-17	-8	-4	2
OC1(c2ccc(Br)cc2)CCN(Cc2cccc(Br)c2)CC1	-9	35*	-17	5	12	1
COc1ccc(NC(=S)N2CCN(C(c3ccccc3)c3ccccc3)CC2)c(OC)c1	-8	46*	-33	-14	22	1
O=C(Nc1cccnc1)c1cc2cc(Br)ccc2o1	-12	60*	-4	-2	16	2
CCOC(=O)C1CCCN(C(=S)Nc2cccc(Cl)c2C)C1 (stereo not drawn)	5	57*	-13	68*	0	0
COC1=CC(C)C2CC3OC(=O)CC4C(C)=C(OC)C(=O)C(C2(C)C1=O)C34C (stereo not drawn)	-5	-21	-2	-6	4	0
Cc1[nH]c2ccccc2c1C(=O)C(=O)NCc1nnnn1-c1ccc(F)c(F)c1	-3	-10	3	1	10	2
CCN(CC)CCNC(=O)c1ccc2c(=O)n(C3CCCC3)c(=S)[nH]c2c1	-5	57*	-24	-7	23	3
CCOC(=O)C1(CC2CC2)CCN(Cc2ccc(OC)cc2F)CC1	13	28*	-25	-9	-12	3
COc1c(C)cc(C(=O)C2CCCN(Cc3cccc4nccnc34)C2)cc1C (stereo not drawn)	-8	42*	-29	-12	4	1
O=C(Nc1ccc2c3c(cccc13)CC2)c1ccccc1	-4	-4	10	-7	5	0
Cc1ccc(NC(=O)CSC2=C(C#N)C(c3ccco3)CC(=O)N2)cc1 (stereo not drawn)	19	-2	7	1	2	1
SMILES	CHO-K1 Ca antag	M1 antag	M1 PAM	CHRM1 agonist	CHO-K1 Ca PAM	CHO-K1 Ca ag
O=C(COc1ccc2ccccc2c1Br)Nc1ncn[nH]1	15	6	-5	-5	-11	19*
CCOC(=O)Cc1ccc(Nc2nc(NCCOC)nc3ccsc23)cc1	-2	42*	-30	-5	-11	5
Cc1noc(C)c1-c1ccc(C(=O)Nc2cccc(C(F)(F)F)c2)c2occc12	-21	0	-2	-7	25	0
COCCCN1CC(=O)N2C(c3ccccc3)c3[nH]c4ccccc4c3C[C@H]2C1=O (stereo partly drawn)	-11	-9	3	-8	-10	1
O=C(CN1CCCC1)N1c2ccccc2C=Cc2ccccc21	-22	90*	-22	-6	9	1
C(#Cc1ccccc1)CN1CCCCC1	-12	1	-6	-15	18	3
CCc1ccc(Nc2n[n+](-c3ccccc3)c(-c3ccc(OCc4ccccc4)cc3)s2)cc1	-10	5	0	-6	30	0
O=C(NCCCN1CCOCC1)c1ccc2c(c1)N(Cc1cccc(Cl)c1)C(=O)c1ccccc1S2=O (stereo not drawn)	-3	10	-7	-4	22	1
COc1ccc(NCC(=O)N/N=C/C=C\c2ccccc2)cc1	-4	-7	11	-1	14	0
N#Cc1c(N)[nH]c(C(=O)c2ccccc2)c1-c1ccc(Cl)cc1	-12	.	.	.	8	2
CC(C)(C)OC(=O)NCCCCCNC(=O)c1ncn2c1c(=O)[nH]c1ccccc12	-10	-3	1	-8	18	1
Cc1ccc(/C=C/c2onc(C)c2S(=O)(=O)N2CCC(C(=O)N3CCCCC3)CC2)cc1	-11	-17	12	-4	26	0
CN1CCN(c2ccc(NC(=O)c3ccc(Oc4ccccc4)cc3)cc2)CC1	0	46*	-30	-10	-11	2
COc1ccccc1/C=C/CN1CCCC(CO)(Cc2cccc(Cl)c2)C1 (stereo not drawn)	12	56*	-17	0	-16	3
CC(NC(=O)Nc1ccc(Cl)cc1)c1ccccc1 (stereo not drawn)	1	-10	2	1	5	29*
CC1=[N+](C)N(c2ccccc2)C(=O)C1N=Cc1c(Cl)cccc1Cl (stereo not drawn)	9	-1	12	-6	10	16*
COc1cc(OC)cc(C(=O)N2CCN(C3CCC(C)CC3)CC2)c1 (stereo not drawn)	0	31*	-20	-8	-11	0
Cn1nc(C(C)(C)C)cc1C(=O)N1CCCC(c2cc(C(=O)NCc3ccccc3)no2)C1 (stereo not drawn)	7	-6	-3	-1	3	6
CSc1ccccc1CNc1nc(NCC2CC2)nc2ccsc12	17	39*	-21	2	-10	9
O=C(Nc1ccc(Oc2cccnc2)cc1)C1CCN(Cc2cccc(Cl)c2)CC1	-3	-1	0	-4	13	7
